Source: PubChem BioAssay
SMARCA2 act: SMARCA2 (BRM) function activators, primary screen, cell-based, luminescence, high throughput; MG213 cells, MMTV-luciferase reporter, dexamethasone, overnight; activation, % at 9.1 µM; 370,000 compounds, 1% hits; AID 652017, 2013; in the data active = activation above about 7.8%;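 note: 0% = vehicle wells and 100% = reference activator wells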
Wnt act: Wnt/beta-catenin pathway activators, primary screen, cell-based, plate reader, single point; Wnt/beta-catenin reporter cell assay, activator; activation, % at 9.35 µM; 300,000 compounds, 1.2% hits; AID 743398, 2014; in the data active = activation above about 30%, passing the limit was not always enough; inconclusive = no clear call, values can overlap the other calls;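 note: 0% = neutral control wells and 100% = positive control wells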
HSF1 activator: HSF-1 activators, primary screen, NIH3T3-HGL cells, MG132 stress, luminescence, single point; activation, % at 9 µM; 300,000 compounds, 1.7% hits; AID 504408, 2011; NIH3T3-HGL HSF-1 luciferase reporter, 8 h; 100% = twice DMSO control signal;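 active = mean replicate activation of at least 50% with a set share of replicates each reaching 50%; inconclusive = only one of those two conditions met; inactive = mean below 50% and too few replicates reaching it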;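 note: 0% = median of the neutral control wells and 100% = twice that signal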
MITF TRPM1 HTS: activators of MITF-driven TRPM1 promoter reporter, primary screen, cell-based, SK-MEL-5, luciferase, single point; SK-MEL-5 TRPM1-promoter luciferase, 24 h; % of positive control, neutral wells = 0; activation, % at 12.5 µM; 300,000 compounds, 0.75% hits; AID 588334, 2011;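 active = mean activation of at least 80% with every replicate also reaching 80%; inconclusive = mean reaches 80% but some replicate falls short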;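 note: 0% = neutral control wells and 100% = parthenolide positive control wells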
esBAF inh: Bmi1 luciferase reporter increase in mESCs, primary screen, esBAF inhibitor project, mouse ES cells, Bmi1 luciferase knock-in, single point. reporter increase, % at 12.5 µM. AID 602393, 2012. 350,000 compounds, 2% hits. 24 h; 100% = twice the neutral-well signal; in the data active = activation above about 40%; inconclusive = no clear call, values can overlap the other calls;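 note: 0% = median of the plate's neutral control wells and 100% = double that signal; a rise in the Bmi1 reporter signal indicates esBAF inhibition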
HSF1 inhib: HSF1 inhibitors in luciferase reporter cells, primary screen, cell-based, NIH3T3, luminescence; NIH3T3-HGL HSE-luciferase, MG132-induced, luminescence 8 h; active compounds read low; activity change, negative = inhibition, % at 7.5 µM (by protocol); 300,000 compounds, 0.77% hits;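 active = more than half of replicate wells show activity change below -50%, luminescence cut by over half; inconclusive = some wells, but at most half, below -50%; inactive = no replicate well below -50%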;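 note: luciferase reports HSF-1 transcriptional activity via heat shock element; 0% = median of DMSO wells and -100% = zero luminescence signal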
* hit, by the source's call; ? = inconclusive; / = not tested or not shown. A selection: hits, their analogues and other compounds. The true share with any hit is near 4.3%.

SMILES	SMARCA2 act	Wnt act	HSF1 activator	MITF TRPM1 HTS	esBAF inh	HSF1 inhib
O=C(CCl)Nc1cccc(Oc2ccccc2)c1	-2.1	-0.7	74.0*	-64.9	8.1	37.4
O=C(Oc1ccc(NC2=NS(=O)(=O)c3ccccc32)cc1)c1cccnc1	0.2	-1.2	52.5*	-0.1	/	16.3
Cc1ccc(S(=O)(=O)N(C)C[C@H]2OCCCC[C@@H](C)Oc3ccc(NS(=O)(=O)c4ccc(F)cc4)cc3C(=O)N([C@@H](C)CO)C[C@H]2C)cc1	/	/	/	/	-0.5	/
O=c1c2ccccc2cnn1CCOc1cccc(Br)c1	4.8	20.9	93.8*	-2.3	49.0*	54.8
O=C(C[C@H]1C[C@@H]2c3cc(NC(=O)CC4CC4)ccc3O[C@@H]2[C@H](CO)O1)NCc1ccncc1	/	/	/	/	-2.2	/
NC(=O)Nc1ccc(C(=O)OCC(=O)Nc2sccc2C(N)=O)cc1	2.0	3.3	/	7.8	-1.7	/
CCN(/N=C/C=C/c1ccccc1)c1cc(=O)n(C)c(=O)[nH]1	3.7	6.3	69.2*	0.3	/	26.6
N#CCC(=O)Nc1ccc(C(=O)OCC(=O)Nc2ccccc2Sc2ccccc2)cc1	-2.7	-2.2	63.3*	-6.1	/	20.6
O=C(Nc1nc2c(ccc3ccccc32)s1)c1ccco1	0.2	37.6*	29.9	19.9	26.6	20.2
O=C1C(C=NCc2ccccn2)=C(O)c2ccccc21	6.9	-1.6	?	50.3	73.4*	14.3
CO[C@@H]1CN(C)C(=O)c2cc(NC(=O)C3CCOCC3)ccc2OC[C@@H](C)N(C(=O)Nc2ccc(C(F)(F)F)cc2)C[C@H]1C	/	/	/	/	3.3	/
CC(=O)Nc1ccc2c(c1)C(=O)N(C)[C@H]1CC[C@H](CC(=O)NCCCN3CCOCC3)O[C@H]1CO2	/	/	/	/	2.4	/
O=c1[nH]c(=O)n(C2CC(O)C(CO)O2)cc1I (centres undefined)	-5.2	2.4	/	/	/	/
CCOC(=O)c1ccc(NC(=O)Oc2ccccc2)cc1	0.4	/	-63.2	-2.9	-0.9	-50.8*
N/C(=N\OC(=O)c1ccccc1Br)c1ccc([N+](=O)[O-])cc1	6.0	7.1	?	/	49.5*	25.6
COc1ccc(NC(=O)COc2ccc3c(c2)OCO3)cc1	-0.5	1.9	-31.6	6.0	0.6	-21.0
O=C(NC1CCCCCCC1)c1ccccc1O	4.5	18.2	0.7	77.4	92.0*	5.6
COc1cccc(NC(=O)CNC(=O)[C@@H]2Cc3ccccc3CN2C(=O)OC(C)(C)C)c1	-0.3	1.2	1.4	2.5	4.0	2.7
N#C/C(=C\c1ccc(Cl)cc1)c1nc2ncccc2[nH]1	1.7	2.7	53.7*	26.8	37.4	20.1
CC1CCN(CC(=O)c2cccs2)CC1	-2.2	2.3	-66.0	13.6	/	-62.0*
C[C@@H]1CCCCO[C@@H](CN(C)Cc2ccncc2)[C@@H](C)CN([C@@H](C)CO)C(=O)c2cc(NC(=O)c3ccccc3)ccc2O1	/	/	/	/	2.0	/
Cc1ccc(-c2cc(C(=O)N3CCN(c4ccc(F)cc4)CC3)c3ccccc3n2)o1	3.2	/	2.0	30.3	21.9	13.1
CCCN1[C@H](C(=O)OC)[C@@H](CO)[C@@H]2Cn3c(ccc(C4=CCCCC4)c3=O)[C@@H]21	/	/	/	/	-6.5	/
O=C(c1ccc2c(=O)n3c(nc2c1)CCCCC3)N1CCCCC1	-2.6	3.9	-18.1	-3.4	3.3	-1.7
C[C@]12CC[C@@H]3c4ccc(O[C@@H]5O[C@H](C(=O)O)[C@@H](O)[C@H](O)[C@H]5O)cc4CC[C@H]3[C@@H]1C[C@@H](O)[C@@H]2O	-0.2	-0.4	-64.8	3.1	-3.4	-53.9*
SMILES	SMARCA2 act	Wnt act	HSF1 activator	MITF TRPM1 HTS	esBAF inh	HSF1 inhib
COCC#Cc1ccc2c(c1)O[C@H](CN(C)C)[C@@H](C)CN([C@@H](C)CO)S2(=O)=O	/	/	/	/	1.4	/
COc1ccc(S(=O)(=O)Nc2ccc3c(c2)C(=O)N([C@H](C)CO)C[C@H](C)[C@@H](CN(C)S(=O)(=O)c2ccc(OC)cc2)OCCCC[C@H](C)O3)cc1	/	/	/	/	15.5	/
Cc1ccccc1Nc1nnc(SCc2cc([N+](=O)[O-])cc3c2OCOC3)s1	/	-2.0	56.2*	0.1	/	30.4
Nc1c(C(=O)c2cccs2)oc2ccccc12	2.8	/	13.8	/	54.3*	3.0
Cc1nn(-c2ccc(F)cc2)c2sc(C(=O)N3CCCCCC3)cc12	1.2	/	17.5	50.1	63.7*	13.4
Cc1cc(OCc2cc(C(=O)N(C)CC3CCOCC3)no2)cc(C)c1Cl	-0.7	-3.6	22.5	47.3	50.4*	10.4
C[C@H](CO)N1C[C@H](C)[C@@H](CN(C)C)OCCCC[C@H](C)Oc2ccc(NC(=O)Cc3ccccc3)cc2C1=O	/	/	/	/	-3.1	/
CSc1ncccc1C(=O)OCC(=O)c1ccccc1Br	-0.8	1.3	54.0*	10.2	/	6.8
Cc1cc(C)n(-c2nc3ccccc3c(=O)n2OCC(=O)OCc2ccccc2)n1	0.8	1.6	5.1	-14.5	48.4*	3.0
CCN(CC)S(=O)(=O)c1cccc(-c2nnc(SCCCC(=O)c3ccccc3)o2)c1	-0.5	-1.6	1.0	/	9.0	-1.7
COc1ccc(NC(=O)c2cc(-c3ccccc3Cl)on2)cc1OC	2.2	6.1	2.2	6.4	-5.1	4.5
O=C(Nc1cccc(Br)c1)c1ccc(OC2CSC2)cc1	/	/	50.8*	/	/	40.0
Cc1ccc(C(=O)NCCCc2ccccc2)c(Cl)c1	3.5	17.7	46.8	100.6*	42.4*	19.6
Cn1c(SCc2ccccc2Cl)nnc1-c1cnccn1	6.0	/	34.7	79.9	68.4*	26.4
C[C@@H]1CCCCO[C@H](CN(C)C(=O)Nc2ccc3c(c2)OCO3)[C@H](C)CN([C@H](C)CO)C(=O)c2cc(NC(=O)CCC(F)(F)F)ccc2O1	/	/	/	/	2.5	/
O=[N+]([O-])c1cc2c(c(CSc3nnc(Nc4ccccc4)s3)c1)OCOC2	-0.2	/	2.0	-0.4	-18.1	-4.3
O=C(C[C@H]1CC[C@H]2[C@@H](COC[C@H](O)CN2C(=O)Cc2ccccc2)O1)NC1Cc2ccccc2C1	/	/	/	/	-0.1	/
C[C@@H]1CN([C@H](C)CO)C(=O)c2cc(N(C)C)ccc2O[C@@H](C)CCCCO[C@@H]1CN(C)C(=O)Nc1ccc2c(c1)OCO2	/	/	/	/	18.0	/
O=C(N=Nc1c(O)[nH]c2ccccc12)c1cccs1	3.0	34.9*	76.4*	15.6	/	24.6
Cc1ccc(-n2cc(CN3CCN(Cc4nccn4C)CC3)c(-c3cccc(C)c3)n2)cc1	-2.1	2.3	51.2*	32.1	10.8	27.7
Cn1cc(CN2CCN(Cc3ccccc3)C(CCO)C2)c(-c2ccccc2)n1 (centres undefined)	-2.1	-0.9	-3.2	2.3	1.6	3.2
Cc1nn(-c2ccccn2)c2c1-c1nc(N)ncc1CC2	3.8	29.6	-26.3	110.2*	?	-2.1
Cc1ccc(N2C(=O)c3ccccc3NC2C(C)Cc2ccc3c(c2)OCO3)cc1 (centres undefined)	0.2	/	36.8	/	52.0*	7.5
Nc1nonc1N/N=C/c1c(O)ccc2ccccc12	-2.1	-3.7	62.4*	-13.5	/	25.5
O=C(COC(=O)c1c(Cl)cccc1Cl)NC1CCCCC1	-3.1	0.1	3.2	4.8	/	11.2
